Test in all cases: DAPPL (digital affinity profiling via proximity ligation, sequencing); 10 mM Tris-HCl pH 7.5, 50 mM NaCl, 1 mM DTT, 4% glycerol, room temperature, 30 min; GST-TFs on glutathione beads, 16-mer random dsDNA library, 0.1% formaldehyde crosslink after washing; high values mean tight binding
One test deals with T1, FEV (Homo sapiens, UniProt Q99581 1-238).
T1 sequence: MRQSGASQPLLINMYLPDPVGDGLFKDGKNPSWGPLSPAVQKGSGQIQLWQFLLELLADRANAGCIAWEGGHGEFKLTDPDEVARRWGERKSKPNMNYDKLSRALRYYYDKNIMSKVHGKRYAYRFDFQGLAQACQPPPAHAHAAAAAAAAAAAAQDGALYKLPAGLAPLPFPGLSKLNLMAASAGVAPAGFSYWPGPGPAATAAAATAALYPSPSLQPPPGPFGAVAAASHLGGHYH
As to conditions: protein: recombinant; tags: N-terminal GST; dsDNA, one strand shown. In short, it runs like this: (§1)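 Human transcription factors fused to GST were expressed in yeast, captured on glutathione beads, given DNA barcodes and pooled with a GST-only negative control. Pools were incubated with 200 nmole of a 16-mer random double-stranded DNA library in Tris/NaCl/DTT/glycerol buffer at room temperature for 30 min. They were then washed, crosslinked with 0.1% formaldehyde, proximity-ligated (BsaI/T4 ligase, 1 h, 37 °C), PCR-amplified and sequenced on an Illumina NextSeq500. Binding signal is each 6-mer's read frequency for a factor divided by its frequency for the GST control.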

In the next test the target is ETV5 (Homo sapiens, UniProt P41161 1-510). As to conditions: protein: recombinant; tags: N-terminal GST; dsDNA, one strand shown. In short, it runs like this:
as §1

Another test addresses HSF1 (Homo sapiens, UniProt Q00613 1-529). Particulars: protein: recombinant; tags: N-terminal GST; chain copies: 3; dsDNA, one strand shown. The essentials: as §1
A further test has as its target T2, SPIC (Homo sapiens, UniProt Q8N5J4 1-248).
T2 sequence: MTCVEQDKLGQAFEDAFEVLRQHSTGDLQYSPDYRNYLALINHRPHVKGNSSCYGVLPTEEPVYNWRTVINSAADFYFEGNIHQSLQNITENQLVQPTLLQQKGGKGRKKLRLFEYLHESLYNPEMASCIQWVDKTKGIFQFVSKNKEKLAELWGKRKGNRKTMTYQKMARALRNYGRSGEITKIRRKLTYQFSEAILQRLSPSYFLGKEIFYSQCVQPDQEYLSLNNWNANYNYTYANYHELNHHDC
As to conditions: protein: recombinant; tags: N-terminal GST; dsDNA, one strand shown. In short, it runs like this: as §1

A further test concerns the target ELF4 (Homo sapiens, UniProt Q99607 1-663). Particulars: protein: recombinant; tags: N-terminal GST; dsDNA, one strand shown. In short, it runs like this:
as §1

The target of the next test is T3, ELK4 (Homo sapiens, UniProt P28324-2 1-405).
T3 sequence: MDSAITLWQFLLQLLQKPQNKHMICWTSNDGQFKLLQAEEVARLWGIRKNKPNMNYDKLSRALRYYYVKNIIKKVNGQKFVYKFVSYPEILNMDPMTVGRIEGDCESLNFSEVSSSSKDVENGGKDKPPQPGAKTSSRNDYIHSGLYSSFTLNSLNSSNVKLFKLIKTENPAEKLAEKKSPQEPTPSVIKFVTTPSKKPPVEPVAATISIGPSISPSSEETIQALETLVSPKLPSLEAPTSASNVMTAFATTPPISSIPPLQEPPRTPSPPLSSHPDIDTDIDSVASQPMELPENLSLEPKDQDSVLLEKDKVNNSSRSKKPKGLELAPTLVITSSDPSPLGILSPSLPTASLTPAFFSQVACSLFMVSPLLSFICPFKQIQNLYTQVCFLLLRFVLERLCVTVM
As to conditions: protein: recombinant; tags: N-terminal GST; dsDNA, one strand shown. The essentials: as §1

The next test deals with T4, ETV2 (Homo sapiens, UniProt O00321 1-342).
T4 sequence: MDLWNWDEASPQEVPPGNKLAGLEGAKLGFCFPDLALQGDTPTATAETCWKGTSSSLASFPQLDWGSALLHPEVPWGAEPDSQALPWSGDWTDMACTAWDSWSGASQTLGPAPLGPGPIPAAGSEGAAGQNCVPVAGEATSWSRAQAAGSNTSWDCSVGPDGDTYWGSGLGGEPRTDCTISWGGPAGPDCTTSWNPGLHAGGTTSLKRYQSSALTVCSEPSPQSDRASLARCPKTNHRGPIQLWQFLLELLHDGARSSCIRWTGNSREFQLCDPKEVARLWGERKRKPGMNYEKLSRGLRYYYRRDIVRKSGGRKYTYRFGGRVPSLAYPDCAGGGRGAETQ
Particulars: protein: recombinant; tags: N-terminal GST; dsDNA, one strand shown. In short, it runs like this: as §1

Another test has as its target T5, ELF3 (Homo sapiens, UniProt P78545 1-371).
T5 sequence: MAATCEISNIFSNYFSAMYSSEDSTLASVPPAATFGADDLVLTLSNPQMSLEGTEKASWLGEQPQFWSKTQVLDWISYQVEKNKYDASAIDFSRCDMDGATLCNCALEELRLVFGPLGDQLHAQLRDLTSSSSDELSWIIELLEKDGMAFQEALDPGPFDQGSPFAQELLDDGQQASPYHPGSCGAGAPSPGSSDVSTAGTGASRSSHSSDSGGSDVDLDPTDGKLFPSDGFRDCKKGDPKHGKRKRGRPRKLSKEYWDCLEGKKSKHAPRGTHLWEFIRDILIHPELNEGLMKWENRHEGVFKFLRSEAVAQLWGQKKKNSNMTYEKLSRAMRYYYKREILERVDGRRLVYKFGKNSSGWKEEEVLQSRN
Particulars: protein: recombinant; tags: N-terminal GST; dsDNA, one strand shown. In short, it runs like this:
as §1

The next test has as its target CRX (Homo sapiens, UniProt O43186 1-299). As to conditions: protein: recombinant; tags: N-terminal GST; dsDNA, one strand shown. In short, it runs like this:
as §1

In another test the target is ETV1 (Homo sapiens, UniProt P50549 1-477). As to conditions: protein: recombinant; tags: N-terminal GST; dsDNA, one strand shown. The essentials:
as §1

For a further test, the target named is T6, ERF (Homo sapiens, UniProt P50548 1-548).
T6 sequence: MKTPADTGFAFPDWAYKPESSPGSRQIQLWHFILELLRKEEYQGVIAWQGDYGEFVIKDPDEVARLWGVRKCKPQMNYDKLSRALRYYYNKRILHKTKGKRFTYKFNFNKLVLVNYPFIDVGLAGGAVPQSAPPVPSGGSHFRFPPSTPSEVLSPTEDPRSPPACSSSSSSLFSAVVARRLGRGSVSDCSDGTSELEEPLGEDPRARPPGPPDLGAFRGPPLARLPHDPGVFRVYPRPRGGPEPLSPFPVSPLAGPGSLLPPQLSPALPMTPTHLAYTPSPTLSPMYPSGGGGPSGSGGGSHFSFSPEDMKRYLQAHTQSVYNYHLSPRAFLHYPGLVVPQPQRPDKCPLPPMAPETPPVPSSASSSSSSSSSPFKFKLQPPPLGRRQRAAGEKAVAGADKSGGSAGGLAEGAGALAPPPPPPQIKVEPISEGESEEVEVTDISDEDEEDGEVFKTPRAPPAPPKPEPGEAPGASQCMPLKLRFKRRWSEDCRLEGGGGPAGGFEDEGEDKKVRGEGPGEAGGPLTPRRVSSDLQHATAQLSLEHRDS
Particulars: protein: recombinant; tags: N-terminal GST; dsDNA, one strand shown. The essentials: as §1

The target of the next test is T7, ETV3L (Homo sapiens, UniProt Q6ZN32 1-361).
T7 sequence: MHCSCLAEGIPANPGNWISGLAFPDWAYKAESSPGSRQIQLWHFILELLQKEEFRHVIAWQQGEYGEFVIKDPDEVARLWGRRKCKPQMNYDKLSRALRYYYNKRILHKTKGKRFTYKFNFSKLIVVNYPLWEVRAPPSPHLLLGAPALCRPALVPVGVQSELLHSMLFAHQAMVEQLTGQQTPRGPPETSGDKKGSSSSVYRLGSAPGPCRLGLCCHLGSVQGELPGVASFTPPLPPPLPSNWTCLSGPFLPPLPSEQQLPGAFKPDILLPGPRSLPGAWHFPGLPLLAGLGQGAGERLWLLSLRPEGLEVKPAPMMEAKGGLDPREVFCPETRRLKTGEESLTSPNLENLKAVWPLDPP
As to conditions: protein: recombinant; tags: N-terminal GST; dsDNA, one strand shown. The essentials:
as §1

In the next test the target is T8, ETS2 (Homo sapiens, UniProt P15036 1-469).
T8 sequence: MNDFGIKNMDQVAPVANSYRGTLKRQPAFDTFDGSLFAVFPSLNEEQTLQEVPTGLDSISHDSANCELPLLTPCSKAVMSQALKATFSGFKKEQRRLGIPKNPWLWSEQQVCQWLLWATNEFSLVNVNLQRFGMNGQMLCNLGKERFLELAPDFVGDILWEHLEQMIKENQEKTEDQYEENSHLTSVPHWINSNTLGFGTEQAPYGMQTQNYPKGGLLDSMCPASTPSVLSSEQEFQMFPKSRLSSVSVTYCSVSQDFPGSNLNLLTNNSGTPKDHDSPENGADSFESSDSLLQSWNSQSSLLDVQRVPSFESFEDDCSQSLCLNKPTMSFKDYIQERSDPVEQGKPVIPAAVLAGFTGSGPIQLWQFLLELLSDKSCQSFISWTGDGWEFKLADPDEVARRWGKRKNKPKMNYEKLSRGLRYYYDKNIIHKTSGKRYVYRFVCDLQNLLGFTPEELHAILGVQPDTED
Particulars: protein: recombinant; tags: N-terminal GST; dsDNA, one strand shown. The essentials:
as §1

The target of the next test is T9, SPDEF (Homo sapiens, UniProt O95238 1-335).
T9 sequence: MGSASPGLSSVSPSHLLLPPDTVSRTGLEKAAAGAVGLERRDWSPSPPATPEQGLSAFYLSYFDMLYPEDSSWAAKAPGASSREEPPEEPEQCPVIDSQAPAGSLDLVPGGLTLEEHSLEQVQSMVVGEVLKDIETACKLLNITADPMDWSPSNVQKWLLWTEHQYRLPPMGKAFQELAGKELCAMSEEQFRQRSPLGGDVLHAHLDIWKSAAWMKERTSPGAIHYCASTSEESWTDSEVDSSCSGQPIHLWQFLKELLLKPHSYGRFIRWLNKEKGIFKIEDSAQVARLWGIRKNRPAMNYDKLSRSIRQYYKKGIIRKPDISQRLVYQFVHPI
Particulars: protein: recombinant; tags: N-terminal GST; dsDNA, one strand shown. The essentials:
as §1

A further test concerns the target T10, ETV7 (Homo sapiens, UniProt Q9Y603 1-341).
T10 sequence: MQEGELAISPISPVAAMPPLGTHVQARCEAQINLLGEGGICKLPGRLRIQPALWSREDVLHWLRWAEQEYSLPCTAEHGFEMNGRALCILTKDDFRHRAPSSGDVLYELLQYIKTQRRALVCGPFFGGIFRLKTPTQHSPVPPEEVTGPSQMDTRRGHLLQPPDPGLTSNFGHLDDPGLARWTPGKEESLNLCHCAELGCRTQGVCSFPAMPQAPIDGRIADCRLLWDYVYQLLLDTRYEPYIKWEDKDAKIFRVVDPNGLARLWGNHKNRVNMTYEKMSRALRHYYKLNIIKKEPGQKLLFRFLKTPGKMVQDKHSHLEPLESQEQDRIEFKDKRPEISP
Particulars: protein: recombinant; tags: N-terminal GST; dsDNA, one strand shown. The essentials:
as §1

In the next test the target is T11, ELF5 (Homo sapiens, UniProt Q9UKW6-2 1-255).
T11 sequence: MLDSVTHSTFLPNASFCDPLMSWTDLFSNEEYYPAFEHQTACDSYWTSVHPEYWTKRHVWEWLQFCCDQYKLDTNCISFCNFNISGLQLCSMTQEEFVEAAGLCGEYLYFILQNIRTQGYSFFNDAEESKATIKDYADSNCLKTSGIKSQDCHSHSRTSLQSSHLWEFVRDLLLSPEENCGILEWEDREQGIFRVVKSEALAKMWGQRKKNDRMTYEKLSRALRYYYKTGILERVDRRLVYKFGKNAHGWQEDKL
Particulars: protein: recombinant; tags: N-terminal GST; dsDNA, one strand shown. In short, it runs like this: as §1

Another test concerns the target T12, ETV3 (Homo sapiens, UniProt P41162-2 1-143).
T12 sequence: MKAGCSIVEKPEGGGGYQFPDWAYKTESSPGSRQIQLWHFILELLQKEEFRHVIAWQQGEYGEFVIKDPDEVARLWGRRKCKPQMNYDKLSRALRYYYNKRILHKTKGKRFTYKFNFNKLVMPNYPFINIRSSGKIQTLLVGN
As to conditions: protein: recombinant; tags: N-terminal GST; dsDNA, one strand shown. The essentials: as §1

The target of another test is ETV6 (Homo sapiens, UniProt P41212 1-452). As to conditions: protein: recombinant; tags: N-terminal GST; dsDNA, one strand shown. The essentials:
as §1

We go through 1 sequence from publication PMC7862700, “An all-to-all approach to the identification of sequence-specific readers for epigenetic DNA modifications on cytosine”.

Chain of ETV1 (P50549 whole entry): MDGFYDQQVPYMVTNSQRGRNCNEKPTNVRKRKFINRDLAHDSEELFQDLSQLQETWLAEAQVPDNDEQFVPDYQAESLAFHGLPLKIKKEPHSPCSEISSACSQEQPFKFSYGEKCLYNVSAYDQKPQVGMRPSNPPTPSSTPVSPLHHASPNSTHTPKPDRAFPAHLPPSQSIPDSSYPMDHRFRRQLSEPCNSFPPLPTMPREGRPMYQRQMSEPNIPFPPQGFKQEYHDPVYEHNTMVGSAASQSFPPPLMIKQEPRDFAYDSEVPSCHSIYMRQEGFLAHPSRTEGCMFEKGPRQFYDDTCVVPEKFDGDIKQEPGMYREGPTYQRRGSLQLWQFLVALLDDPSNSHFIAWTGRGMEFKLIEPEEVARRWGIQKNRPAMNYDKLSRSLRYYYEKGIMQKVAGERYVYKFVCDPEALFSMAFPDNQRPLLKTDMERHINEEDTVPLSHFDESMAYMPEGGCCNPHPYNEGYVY
Chain of CRX (O43186 whole entry): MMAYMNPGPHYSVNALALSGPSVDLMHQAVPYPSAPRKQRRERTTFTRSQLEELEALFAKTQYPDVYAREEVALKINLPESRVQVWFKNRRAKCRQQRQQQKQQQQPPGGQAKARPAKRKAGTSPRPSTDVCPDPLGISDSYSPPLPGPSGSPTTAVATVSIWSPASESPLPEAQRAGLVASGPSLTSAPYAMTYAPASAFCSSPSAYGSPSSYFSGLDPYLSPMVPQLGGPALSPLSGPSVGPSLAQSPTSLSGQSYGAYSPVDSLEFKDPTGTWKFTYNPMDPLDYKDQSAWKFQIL
Chain of ETV5 (P41161 whole entry): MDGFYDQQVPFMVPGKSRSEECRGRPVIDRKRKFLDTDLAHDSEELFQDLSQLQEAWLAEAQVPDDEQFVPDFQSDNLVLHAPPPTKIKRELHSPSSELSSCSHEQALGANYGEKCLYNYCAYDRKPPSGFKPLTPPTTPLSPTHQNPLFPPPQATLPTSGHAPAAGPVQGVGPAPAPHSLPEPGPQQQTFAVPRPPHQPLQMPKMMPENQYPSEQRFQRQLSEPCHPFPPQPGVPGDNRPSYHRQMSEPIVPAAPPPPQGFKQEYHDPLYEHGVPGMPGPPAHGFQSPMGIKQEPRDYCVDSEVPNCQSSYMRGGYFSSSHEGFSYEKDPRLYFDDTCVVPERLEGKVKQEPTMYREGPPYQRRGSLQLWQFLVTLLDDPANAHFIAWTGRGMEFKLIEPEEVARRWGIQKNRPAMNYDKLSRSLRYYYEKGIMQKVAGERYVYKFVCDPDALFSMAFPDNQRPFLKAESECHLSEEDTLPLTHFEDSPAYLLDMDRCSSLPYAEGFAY
Chain of ELF4 (Q99607 whole entry): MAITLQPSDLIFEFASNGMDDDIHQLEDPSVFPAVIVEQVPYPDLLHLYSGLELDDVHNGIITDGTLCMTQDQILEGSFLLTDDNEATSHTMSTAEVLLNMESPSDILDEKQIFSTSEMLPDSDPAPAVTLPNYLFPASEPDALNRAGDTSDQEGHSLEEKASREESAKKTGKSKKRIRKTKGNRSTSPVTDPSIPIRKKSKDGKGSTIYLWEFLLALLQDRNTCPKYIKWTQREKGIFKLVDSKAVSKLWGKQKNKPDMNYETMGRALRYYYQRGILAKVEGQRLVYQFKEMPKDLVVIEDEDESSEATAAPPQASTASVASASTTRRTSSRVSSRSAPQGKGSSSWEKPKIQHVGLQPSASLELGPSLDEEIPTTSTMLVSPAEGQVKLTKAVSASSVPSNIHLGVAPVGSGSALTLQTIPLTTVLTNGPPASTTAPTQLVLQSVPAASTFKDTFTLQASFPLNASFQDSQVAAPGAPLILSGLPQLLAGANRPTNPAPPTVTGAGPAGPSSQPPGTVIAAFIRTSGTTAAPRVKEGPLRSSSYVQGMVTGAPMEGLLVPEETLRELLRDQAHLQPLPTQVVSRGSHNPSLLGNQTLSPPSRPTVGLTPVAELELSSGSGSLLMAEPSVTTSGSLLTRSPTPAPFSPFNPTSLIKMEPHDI
Chain of ETV6 (P41212 whole entry): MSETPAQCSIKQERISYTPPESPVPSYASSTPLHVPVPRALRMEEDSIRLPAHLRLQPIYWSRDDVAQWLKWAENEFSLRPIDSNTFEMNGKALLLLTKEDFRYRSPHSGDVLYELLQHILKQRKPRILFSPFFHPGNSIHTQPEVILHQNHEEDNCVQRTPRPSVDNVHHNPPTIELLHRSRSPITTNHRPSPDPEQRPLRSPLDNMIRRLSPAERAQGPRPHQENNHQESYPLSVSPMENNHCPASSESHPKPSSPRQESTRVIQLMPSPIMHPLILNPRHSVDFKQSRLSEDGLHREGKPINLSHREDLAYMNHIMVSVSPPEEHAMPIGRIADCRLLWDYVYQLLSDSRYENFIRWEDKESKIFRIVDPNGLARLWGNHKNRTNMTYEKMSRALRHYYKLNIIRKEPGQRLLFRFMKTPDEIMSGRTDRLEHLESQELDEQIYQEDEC
Chain of HSF1 (Q00613 whole entry): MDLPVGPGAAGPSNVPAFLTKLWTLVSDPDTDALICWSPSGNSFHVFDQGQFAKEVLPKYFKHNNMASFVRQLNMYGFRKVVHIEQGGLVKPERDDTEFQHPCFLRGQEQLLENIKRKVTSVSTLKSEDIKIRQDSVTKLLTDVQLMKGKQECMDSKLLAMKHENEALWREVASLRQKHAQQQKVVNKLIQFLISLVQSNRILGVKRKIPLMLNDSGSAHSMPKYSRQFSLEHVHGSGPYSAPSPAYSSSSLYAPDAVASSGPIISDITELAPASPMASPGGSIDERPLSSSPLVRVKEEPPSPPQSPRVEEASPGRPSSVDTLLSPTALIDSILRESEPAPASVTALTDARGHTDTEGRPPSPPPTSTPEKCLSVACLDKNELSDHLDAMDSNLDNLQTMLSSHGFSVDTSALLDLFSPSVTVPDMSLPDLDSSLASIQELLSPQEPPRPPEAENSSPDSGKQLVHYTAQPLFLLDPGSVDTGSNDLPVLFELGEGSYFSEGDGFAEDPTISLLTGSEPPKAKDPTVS

Consider TATCGA, for which the binding signal is 1.2 fold enrichment (6-mer frequency, TF over GST control) with FEV; 1.29 fold enrichment (6-mer frequency, TF over GST control) with ETV5; 1.83 fold enrichment (6-mer frequency, TF over GST control) with HSF1; 1.28 fold enrichment (6-mer frequency, TF over GST control) in the test with SPIC; 1.34 fold enrichment (6-mer frequency, TF over GST control) with ELF4; 1.37 fold enrichment (6-mer frequency, TF over GST control) in the test with ELK4. The binding signal with ETV2 is 1.44 fold enrichment (6-mer frequency, TF over GST control); with ELF3, 1.55 fold enrichment (6-mer frequency, TF over GST control); in the test with CRX, 1.59 fold enrichment (6-mer frequency, TF over GST control); in the test with ETV1, 1.31 fold enrichment (6-mer frequency, TF over GST control); in the test with ERF, 1.38 fold enrichment (6-mer frequency, TF over GST control); with ETV3L it was 1.41 fold enrichment (6-mer frequency, TF over GST control). Moreover, the binding signal was 1.44 fold enrichment (6-mer frequency, TF over GST control) in the test with ETS2; 1.34 fold enrichment (6-mer frequency, TF over GST control) with SPDEF; 1.32 fold enrichment (6-mer frequency, TF over GST control) in the test with ETV7; 1.18 fold enrichment (6-mer frequency, TF over GST control) with ELF5; 1.25 fold enrichment (6-mer frequency, TF over GST control) with ETV3; 1.35 fold enrichment (6-mer frequency, TF over GST control) with ETV6.
